Source: PubChem BioAssay (National Center for Advancing Translational Sciences (NCATS))
Only some compounds are listed: those with a hit (about 17% of all), similar ones and a draw of the others.
DT40 TDP1 CPT: growth inhibition of DT40 Tdp1-/-;hTDP1 cells with camptothecin (screen for TDP1 inhibitors); hit rate 12% among 420,000; Potency, µM (top dose mostly 46.2 µM), usual class: inhibitors; chicken DT40 Tdp1-/-;hTDP1 cells + 20 nM CPT, ATP luminescence, 48 h; note: nearly all actives have a fitted effect of over 55% in size
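Cell growth measured by CellTiter-Glo luminescence after a minimum 48 h, 37 C compound exposure with 20 nM CPT in Tdp1-knockout DT40 cells stably expressing hTDP1, seeded 400/well; qHTS titration format.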
HepG2 viability: counter-screen for TGF-b inhibitors: cytotoxicity in HepG2 cells; HepG2 CAGA-GFP viability, ATP luminescence, 18 h; Potency, µM (top dose mostly 46.1 µM), hits mostly cytotoxic; hit rate 0.76% among 410,000; AID 588856
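CellTiter-Glo luminescence gave cytotoxicity after 18 hours at 37 degrees C. The cells were HepG2 CAGA-GFP in 1% FBS DMEM, stimulated with 500 pg/mL TGF-beta after compound addition. %Activity was normalised to no-cell wells (complete cell-killing) and DMSO (no toxicity), and curves were fitted and classified.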
TGFb SMAD3 inh: inhibitors of TGF-b signaling | HepG2 CAGA-GFP TGF-b/SMAD3 reporter, GFP fluorescence, 18 h; TGF-beta stimulated, 500 pg/mL final | Potency, µM (titrated, usually from 46.1 µM), most hits filed as inhibitors | hit rate 1.2% among 410,000 | AID 588855; note: nearly all actives have a fitted effect of over 65% in size
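Using HEPG2 CAGA-GFP reporter cells at 1000 cells/well, we pinned test compounds, stimulated with recombinant TGF-beta (500 pg/mL final) and measured total well GFP after 18 h.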
DT40 TDP1 no CPT: qHTS for Inhibitors of human tyrosyl-DNA phosphodiesterase 1 (TDP1): qHTS in cells in absence of CPT | DT40 Tdp1-/- hTDP1 cells, no CPT, ATP luminescence, 48 h | Potency, µM (doses to about 46.2 µM), most hits filed as inhibitors | hit rate 15% among 420,000; note: nearly all actives have a fitted effect of over 55% in size
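DT40 Tdp1-/-;hTDP1 cells, no CPT (DMSO vehicle only), 400 cells/well; compounds pin-transferred; ≥48 hr, 37 °C; CellTiter-Glo 30 min RT dark, luminescence read.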
ATXN viability: cell viability loss in ATXN counter-screen; S2 cells (HEK-293 line with an ATXN2-luciferase reporter) viability, CellTiter-Fluor protease fluorescence, 24 h; Potency, µM (doses to about 56.7 µM), usual class: cytotoxic; hit rate 0.49% among 400,000; AID 651635; note: nearly all actives have a fitted effect of over 40% in size
ATXN2 expr inh: reduces ATXN2 reporter expression in HEK-293 cells | HEK-293 ATXN2-luciferase reporter, luminescence, 24 h | Potency, µM (series often up to 57 µM), actives largely listed as inhibitors | hit rate 0.72% among 360,000 | AID 1745845; note: nearly all actives have a fitted effect of over 55% in size
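qHTS (up to 57 uM final) was run with 24 h compound exposure of reporter cells at 37 °C. Each well was multiplexed: SteadyGlo luminescence measured ATXN2-luciferase expression after a fluorogenic Gly-Phe-AFC viability readout (25 uM final).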
Each line names hits and unclear results; the compound was inactive in the other large screens; ! = not confirmed by another sample. Calls come from the whole dose curve; as a rule, active = well fitted curve in the direction sought with a large enough effect; inconclusive = small, poorly fitted or top-dose-only effect, or another doubt; inactive = no such curve, though single readings can be large; an effect the other way counts as inactive or inconclusive.

CCCOc1ccc(C(=O)C(CN2CCOCC2)c2ccccc2)cc1 (stereo unspecified)	DT40 TDP1 CPT 13µM, TGFb SMAD3 inh 16µM, DT40 TDP1 no CPT 8.2µM, ATXN viability inconclusive, ATXN2 expr inh 20µM
CC1CCN(S(=O)(=O)c2cn(CC(=O)Nc3ccc(F)c(Cl)c3)c(=O)c3ccccc23)CC1	DT40 TDP1 CPT 23µM, TGFb SMAD3 inh inconclusive, DT40 TDP1 no CPT 23µM, ATXN viability inconclusive
COc1cccc(NC(=S)NCc2ccccc2)c1	DT40 TDP1 no CPT inconclusive (no result: ATXN2 expr inh)
CC(=O)Nc1ccc(-c2ccnc3c2CC(C(=O)NCc2ccccc2)O3)cc1 (stereo unspecified)	DT40 TDP1 CPT 0.023µM, TGFb SMAD3 inh inconclusive, DT40 TDP1 no CPT 0.018µM, ATXN viability inconclusive
CC(=O)c1cccc(N(CC(=O)Nc2cc(C)cc(C)c2)S(C)(=O)=O)c1	DT40 TDP1 no CPT inconclusive
CCOc1ccc(OCCSc2ccc(S(=O)(=O)N3CCN(C)CC3)cn2)cc1	DT40 TDP1 CPT inconclusive, DT40 TDP1 no CPT inconclusive (no result: ATXN2 expr inh)
COc1cc(-c2nc3cnccn3c2Nc2ccc(C(C)C)cc2)ccc1O	DT40 TDP1 CPT 9.2µM, HepG2 viability 11µM!, TGFb SMAD3 inh 11µM, DT40 TDP1 no CPT 8.2µM, ATXN viability inconclusive, ATXN2 expr inh inconclusive
CCOC(=O)C1CCN(C(=O)c2oc3ccc(S(=O)(=O)N4CC(C)CC(C)C4)cc3c2C)CC1 (stereo unspecified)	DT40 TDP1 CPT 18µM, DT40 TDP1 no CPT 16µM
CCc1nc2ccc(C(=O)NCc3ccc4c(c3)OCO4)cn2c1N(CC)CCN(C)C	none
CCC(CC)C(=O)Nc1nnc(S(=O)(=O)N(C)c2cc(C)cc(C)c2)s1	DT40 TDP1 no CPT inconclusive (no result: ATXN viability, ATXN2 expr inh)
Cc1cccc(NC(=O)c2sc3nc(N4CCOCC4)c4c(c3c2N)CC(C)(C)OC4)c1	DT40 TDP1 CPT inconclusive, DT40 TDP1 no CPT 7.3µM, ATXN viability inconclusive
COc1ccccc1NC(=O)CSc1nnc(NC(=O)Nc2ccc(C)cc2)s1	DT40 TDP1 CPT inconclusive, TGFb SMAD3 inh 5.6µM, DT40 TDP1 no CPT inconclusive (no result: ATXN viability, ATXN2 expr inh)
CCOC(=O)C1=CCN(S(=O)(=O)c2cccc(Cl)c2)C1c1cccc(C)c1 (stereo unspecified)	DT40 TDP1 CPT inconclusive, DT40 TDP1 no CPT 18.4µM, ATXN viability inconclusive
O=C1CCC/C=C\C[C@@H](CC(=O)N(CCO)Cc2ccccc2)C(=O)N[C@H](Cc2c[nH]c3ccccc23)CO1	DT40 TDP1 CPT inconclusive, DT40 TDP1 no CPT 16µM
Nc1c(NC2CCCCC2)c2ccccc2oc1=O	DT40 TDP1 CPT inconclusive, DT40 TDP1 no CPT 16µM
c1cc2c3c(cccc3c1)NN=N2	DT40 TDP1 CPT inconclusive, DT40 TDP1 no CPT inconclusive
CCNC(=O)NC(=O)C(C)OC(=O)c1cccn1C (stereo unspecified)	none (no result: ATXN2 expr inh)
CC(C)(C)c1ccc(C(=O)NC(=O)COC(=O)c2ccc(Br)o2)cc1	DT40 TDP1 CPT inconclusive, DT40 TDP1 no CPT inconclusive
CCc1nc2c(OCc3ccc(C(=O)OC)cc3)cccn2c1N(C)C(=O)c1ccc(C)cc1	DT40 TDP1 CPT 23µM, DT40 TDP1 no CPT 18µM
COc1ccc(OC)c(NC(=O)Cn2ccn(-c3ccc(OC)c(OC)c3)c(=O)c2=O)c1	none (no result: ATXN viability, ATXN2 expr inh)
Cc1ccn2c(NC3CCCC3)c(-c3cccs3)nc2c1	DT40 TDP1 CPT 15µM, DT40 TDP1 no CPT 23µM
C[C@@H]1CN(S(=O)C(C)(C)C)[C@H](CCO)/C1=C\CCO (stereo partly specified)	none
CN(C)c1ccc(/C=[N+](\[O-])C2N(c3ccccc3)C(=S)SC2(C)C)cc1 (stereo unspecified)	DT40 TDP1 CPT inconclusive
CCCN(CCC)CCCNC(=O)C1CCC(CNS(=O)(=O)c2ccc(NC(C)=O)cc2)CC1 (stereo unspecified)	none
CC1=C(c2ccc(C)cc2)S(=O)(=O)NC1=NCCCN1CCN(c2ccc(F)cc2)CC1	DT40 TDP1 CPT 15µM, TGFb SMAD3 inh inconclusive, DT40 TDP1 no CPT 15µM (no result: ATXN viability, ATXN2 expr inh)
COc1ccc(Cn2ccc3nc(C)c(C(=O)N4CCN(c5ccccc5F)CC4)cc3c2=O)cc1	DT40 TDP1 CPT 23µM, DT40 TDP1 no CPT 18µM, ATXN viability inconclusive
O=C(NCCCN1CCOCC1)c1ccc2c(c1)N(Cc1ccccc1)C(=O)c1ccccc1S2=O (stereo unspecified)	DT40 TDP1 CPT inconclusive
COc1ccc(OC)c(CCNC(=O)Cn2nc(C)c3c(C)n(-c4ccc(C)cc4)nc3c2=O)c1	TGFb SMAD3 inh inconclusive, DT40 TDP1 no CPT 15µM
CCOc1ccc(C(=O)Nc2ccccc2N2CCN(C(=O)c3ccccc3)CC2)cc1[N+](=O)[O-]	DT40 TDP1 CPT 7.31µM, DT40 TDP1 no CPT 11.6µM, ATXN viability inconclusive
CCCn1c2ccccc2c2cnn(CC(=O)Nc3cc(OC)c(OC)c(OC)c3)c(=O)c21	DT40 TDP1 CPT inconclusive, TGFb SMAD3 inh inconclusive, DT40 TDP1 no CPT inconclusive (no result: ATXN viability, ATXN2 expr inh)
COc1cccc(CNC(=O)CCS(=O)(=O)c2ccc3c(c2)NC(=O)CS3)c1	none
CCOC(=O)C(=CNc1ccc2c(c1)c1ccccc1n2CC)C(=O)OCC	DT40 TDP1 CPT 15µM, TGFb SMAD3 inh inconclusive, DT40 TDP1 no CPT 8.2µM (no result: ATXN2 expr inh)
O=C(Nc1ccccc1C(=O)Nc1ccc(Br)cn1)c1ccccc1Cl	DT40 TDP1 CPT 15µM, DT40 TDP1 no CPT inconclusive
O=C(Cn1c(=O)n(-c2ccc(Cl)cc2)c(=O)c2c3c(sc21)CCCCC3)Nc1cccc(Cl)c1	DT40 TDP1 CPT inconclusive, DT40 TDP1 no CPT inconclusive
CCCC1(c2ccccc2)NC(=O)N(CC(=O)c2[nH]c(C)c(C(=O)OCC)c2C)C1=O (stereo unspecified)	DT40 TDP1 CPT inconclusive, DT40 TDP1 no CPT 20.6µM
O=C(Nc1ccc(N2CCOCC2)c(S(=O)(=O)Nc2ccccc2Cl)c1)c1ccc(=O)[nH]n1	DT40 TDP1 CPT inconclusive, DT40 TDP1 no CPT 16.4µM, ATXN viability inconclusive
O=C(NCc1ccncc1)c1ccc(N2CCCC2)c([N+](=O)[O-])c1	DT40 TDP1 CPT inconclusive, DT40 TDP1 no CPT 18µM
COc1cc(CNC(=O)c2cc(-c3cc(OC)ccc3Cl)n[nH]2)cc(OC)c1	DT40 TDP1 CPT inconclusive
C=C[C@@]1(C)CC(=O)[C@]2(O)[C@@]3(C)[C@@H](O)CCC(C)(C)[C@@H]3[C@H](OC(C)=O)[C@H](O)[C@@]2(C)O1	none
Cc1nc2ccccc2nc1/C=C/c1ccc(N(C)C)cc1	DT40 TDP1 CPT 0.501µM, DT40 TDP1 no CPT 0.501µM (no result: ATXN viability, ATXN2 expr inh)
COc1ccc(-c2csc(NC(=S)NC(=O)/C=C/c3ccc(C(C)C)cc3)n2)cc1OC	DT40 TDP1 CPT inconclusive, DT40 TDP1 no CPT inconclusive
